SMILES strings stand for the structures. The campaign covered roughly 37,000 compounds. About 2,800 (7.6%) were called active. Not shown: some 1% with an inconclusive outcome. Cut-off read from the data, not from the text of the source: active = inhibition above about 80%; inconclusive = no clear call, values can overlap the other calls; inactive = below that. For the sample, actives were picked, then their nearest neighbours and some compounds at random.

This assay in a line: NOMO-1 AML cell viability reduction, primary screen, STK33 inhibitor project, CellTiter-Glo luminescence (AID 2330). Conditions: NOMO-1 AML viability, 72 h, hits give high values, concentration not given here.
For `C[C@H]1CN([C@@H](C)CO)C(=O)c2cc(NS(=O)(=O)c3ccc(F)cc3)ccc2O[C@H]1CN(C)CC1CC1`, the inhibition was 16.3% (inactive).

Regarding `COc1ccc(S(=O)(=O)Nc2ccc3c(c2)CC(=O)N([C@@H](C)CO)C[C@@H](C)[C@@H](CN(C)C(=O)Nc2c(C)noc2C)O3)cc1`, the inhibition was -6.01% (inactive). With `C[C@H](CO)N1C[C@H](C)[C@H](CN(C)S(=O)(=O)c2ccc(Cl)cc2)Oc2c(NS(C)(=O)=O)cccc2C1=O` the figure was 9.14% (inactive); with `C[C@@H]1CN([C@H](C)CO)C(=O)Cc2cc(NC(=O)Nc3ccc4c(c3)OCO4)ccc2O[C@H]1CN(C)Cc1ccc(C(=O)O)cc1`, 20.5% (inactive). Then `Cc1ccc(OCc2n[nH]c(=S)n2C2CCCCC2)c2c1CCC2`, with 111% (active); and `COc1ccc(S(=O)(=O)Nc2ccc3c(c2)C(=O)N([C@H](C)CO)C[C@H](C)[C@H](CN(C)Cc2ccc(C(F)(F)F)cc2)O3)cc1`, with 51.7% (inactive). With `Cn1nc(CC(=O)Nc2ccc3c(c2)oc2ccccc23)c2ccccc2c1=O` the figure was 37.5% (inactive). For `S=c1cc(-c2ccccc2)oc(-c2ccccc2)c1`, the inhibition was 61.2% (inactive).

For `CC(C)CC(C(=O)Nc1cccc([N+](=O)[O-])c1)N1C(=O)c2ccccc2C1=O` (stereo not drawn), the inhibition was 26.9% (inactive). With `COC(=O)c1cc(NC(=O)Cc2ccccc2[N+](=O)[O-])ccc1Cl` the figure was 62.9% (inactive); with `C[C@H](CO)N1C[C@H](C)[C@H](CN(C)S(C)(=O)=O)Oc2ccc(NC(=O)c3ccncc3)cc2CC1=O`, -14.9% (inactive). As to `COC(=O)c1sc(SC)c(-c2ccn(S(=O)(=O)c3ccc(Cl)cc3)n2)c1C`, the inhibition was -4.42% (inactive). Then `Cn1c(OCc2cccnc2)nc2c1c(=O)n(Cc1ccc(Cl)c(Cl)c1)c(=O)n2C`, with 27.8% (inactive); and `C[C@@H]1CCCCO[C@H](CN(C)S(=O)(=O)c2cccs2)[C@@H](C)CN([C@H](C)CO)C(=O)c2cc(NC(=O)Nc3ccccc3)ccc2O1`, with 11.8% (inactive); and `C[C@@H]1CN([C@H](C)CO)C(=O)c2cc(NC(=O)CCN3CCOCC3)ccc2O[C@H]1CN(C)Cc1ccc(Oc2ccccc2)cc1`, with 5.92% (inactive). Consider `CCC(=O)O[C@]1(C(=O)CCl)[C@@H](C)CC2C3CCC4=CC(=O)C=C[C@]4(C)[C@@]3(F)[C@@H](O)C[C@@]21C` (stereo partly drawn), for which the inhibition was 7.72% (inactive). With `C[C@@H]1CN([C@@H](C)CO)C(=O)c2cc(NS(=O)(=O)c3cn(C)cn3)ccc2O[C@@H]1CN(C)Cc1ccc(C(=O)Nc2ccccc2N)cc1` the figure was 5.34% (inactive). With `Cc1ccc(S(=O)(=O)N(C)C[C@H]2Oc3ccc(NC(=O)Cc4cn(C)c5ccccc45)cc3CC(=O)N([C@@H](C)CO)C[C@H]2C)cc1` the figure was 15.7% (inactive); with `C[C@@H]1CN([C@@H](C)CO)C(=O)c2cccc(NC(=O)c3nc4ccccc4s3)c2O[C@@H]1CN(C)Cc1ccc(Cl)c(Cl)c1`, 87.1% (active).

For `CCn1c(SCC(=O)Nc2sc3c(c2C#N)CCCC3)nnc1-c1ccccc1O`, the inhibition is -7.99% (inactive). Then `COc1cc(C2c3c(cc(OC)c(O)c3OC)CC(CO[C@@H]3O[C@H](CO)[C@@H](O)[C@H](O)[C@H]3O)C2CO)cc(OC)c1O` (stereo partly drawn), with -1.41% (inactive); and `C[C@@H]1CN([C@@H](C)CO)C(=O)c2cc(NS(=O)(=O)c3ccc(Cl)cc3)ccc2O[C@H]1CN(C)C(=O)Nc1ccc(C(F)(F)F)cc1`, with 7.09% (inactive). Then `COC(=O)c1c(NC(=O)c2cc(-c3ccccn3)nc3ccc(Br)cc23)sc(C(=O)N(C)C)c1C`, with 85.7% (active); and `COc1c2c(cc3occ(-c4ccc5c(c4)OCO5)c(=O)c13)OC(C)(C)C=C2`, with 23.7% (inactive); and `C[C@@H]1CN([C@H](C)CO)C(=O)c2cccc(NC(=O)Nc3cccc4ccccc34)c2O[C@@H]1CN(C)C(=O)Nc1cccc2ccccc12`, with 10.3% (inactive).

Consider `C[C@@H]1CN([C@@H](C)CO)C(=O)c2cccc(NC(=O)c3ccc(-c4nccs4)cc3)c2O[C@H]1CN(C)Cc1ccc(Cl)c(Cl)c1`, for which the inhibition is 97.3% (active). With `C[C@@H]1CN([C@@H](C)CO)C(=O)c2cccc(NC(=O)c3cnccn3)c2O[C@H]1CN(C)Cc1ccc(C(=O)O)cc1` the figure was -15.7% (inactive). Then `COc1ccc(CN(C)C[C@H]2Oc3c(NC(=O)C4CC4)cccc3C(=O)N([C@@H](C)CO)C[C@H]2C)cc1`, with -16.6% (inactive). Then `C[C@@H]1CN([C@H](C)CO)C(=O)Cc2cc(NC(=O)CCN3CCOCC3)ccc2O[C@@H]1CN(C)S(C)(=O)=O`, with 5.67% (inactive); and `C[C@@H]1CN([C@H](C)CO)C(=O)c2cccc(NC(=O)CCCCCC(=O)Nc3ccccc3N)c2O[C@H]1CN(C)CC1CCCCC1`, with 139% (active). Consider `C[C@@H]1CN([C@H](C)CO)C(=O)Cc2cc(NC(=O)Cc3cn(C)c4ccccc34)ccc2O[C@@H]1CN(C)Cc1ccc(C(F)(F)F)cc1`, for which the inhibition is 112% (active). With `COc1ccc(CN(C)C[C@@H]2Oc3ccc(NC(=O)Nc4ccc(OC)cc4)cc3CC(=O)N([C@H](C)CO)C[C@H]2C)cc1` the figure was 22% (inactive); with `NC(=O)CSc1nnc(-c2ccccc2F)n1-c1ccccc1`, 26.5% (inactive). Then `C/C=C(/C)C(=O)O[C@H]1CC(C)(C)C[C@H]2C3=CCC4[C@@]5(C)CC[C@H](O[C@@H]6O[C@H](C(=O)O)[C@@H](O[C@@H]7O[C@H](CO)[C@H](O)[C@H](O)[C@H]7O[C@@H]7O[C@H](CO)[C@@H](O)[C@H](O)[C@H]7O)[C@H](O)[C@H]6O[C@@H]6O[C@@H](C)[C@H](O)[C@@H](O)[C@H]6O)C(C)(C)C5CC[C@@]4(C)[C@]3(C)[C@@H](O)[C@@H](O)[C@@]12CO` (stereo partly drawn), with 119% (active); and `C[C@H]1CN([C@@H](C)CO)C(=O)Cc2cc(NC(=O)CCCN(C)C)ccc2O[C@@H]1CN(C)Cc1ccc(-c2ccccc2)cc1`, with 24.3% (inactive); and `CC(C)NC(=O)N(C)C[C@H]1Oc2ccc(NC(=O)CCCCCC(=O)Nc3ccccc3N)cc2CC(=O)N([C@@H](C)CO)C[C@H]1C`, with 7.18% (inactive). As for `C[C@H]1CN([C@@H](C)CO)C(=O)Cc2cc(NC(=O)Cc3cn(C)c4ccccc34)ccc2O[C@H]1CN(C)Cc1ccccc1`, the inhibition is 7.92% (inactive). As to `C[C@@H]1CN([C@H](C)CO)C(=O)Cc2cc(NC(=O)C3CCCCC3)ccc2O[C@@H]1CN(C)Cc1ccc(C(F)(F)F)cc1`, the inhibition is 101% (active). With `COc1ccc(OC(C)C(=O)Nc2ccc(OC)c(OC)c2)cc1` (stereo not drawn) the figure was -22% (inactive); with `Cc1ccc(S(=O)(=O)Nc2cccc3c2O[C@H](CN(C)C(=O)Nc2ccc(C(F)(F)F)cc2)[C@@H](C)CN([C@@H](C)CO)C3=O)cc1`, -0.901% (inactive); with `Cc1ccc(CC2C(=O)N(c3cccc(C(F)(F)F)c3)C(=O)C2C)cc1` (stereo not drawn), 54.7% (inactive).

Regarding `Cc1noc(C)c1S(=O)(=O)Nc1ccc2c(c1)C(=O)N([C@@H](C)CO)C[C@@H](C)[C@H](CN(C)C(=O)Nc1cccc3ccccc13)O2`, the inhibition is 7.46% (inactive).

Turning to `COC(=O)c1ccccc1NC(=O)CSc1n[nH]c(-c2ccncc2)n1`, the inhibition is 19.3% (inactive). As for `O=C(CSc1nnc2ccc3ccccc3n12)Nc1ccc2c(c1)OCCO2`, the inhibition was 12.1% (inactive). On to `C[C@@H]1CN([C@@H](C)CO)C(=O)c2cc(NC(=O)Nc3cccc4ccccc34)ccc2O[C@H]1CN(C)Cc1ccc(Cl)c(Cl)c1`, for which the inhibition is 94% (active). With `COc1ccc(NC(=O)Nc2ccc3c(c2)CC(=O)N([C@H](C)CO)C[C@H](C)[C@H](CN(C)S(=O)(=O)c2ccc(OC)cc2)O3)cc1` the figure was 23.1% (inactive); with `COc1ccc(-c2nnc(SCC(=O)O)n2-c2ccccc2)cc1OC`, -16.5% (inactive). With `O=C(CSc1nccc(=O)[nH]1)Nc1ccc([N+](=O)[O-])cc1` the figure was 11.7% (inactive).

`C[C@H](CO)N1C[C@H](C)[C@H](CN(C)C(=O)Nc2ccc(C(F)(F)F)cc2)Oc2ccc(NC(=O)Nc3ccccc3)cc2C1=O`: the inhibition is 85.9% (active). Consider `C[C@@H]1CN([C@H](C)CO)C(=O)c2cccc(NC(=O)c3cnccn3)c2O[C@@H]1CN(C)Cc1ccncc1`, for which the inhibition was 13.1% (inactive).

With `COc1ccc(OC)c(S(=O)(=O)N(C)CC(=O)Nc2cccc(Cl)c2C)c1`, the inhibition was -0.499% (inactive). Then `C[C@@H]1CCCCO[C@H](CN(C)S(C)(=O)=O)[C@@H](C)CN([C@H](C)CO)C(=O)c2cc(NS(=O)(=O)c3ccc(Cl)cc3)ccc2O1`, with 4.39% (inactive); and `C[C@H]1CN([C@@H](C)CO)C(=O)c2cccc(NS(=O)(=O)c3ccccc3)c2O[C@@H]1CN(C)C(=O)Nc1ccc(C(F)(F)F)cc1`, with -8.64% (inactive); and `Cc1nc2ccccc2n1CC(O)COc1ccc(C2C=CCC2)cc1` (stereo not drawn), with 85% (active).

On to `CCOC(=O)c1cc(=O)c2ccc(OCc3ccccc3)cc2o1`, for which the inhibition was 105% (active). Then `C[C@H]1CN([C@@H](C)CO)C(=O)c2cc(NC(=O)Cc3cn(C)c4ccccc34)ccc2O[C@H]1CN(C)CC1CCCCC1`, with 15% (inactive). In the case of `COc1ccc(CCn2c(C)nc(=O)c(-c3ccccc3)c2C)cc1OC`, the inhibition is 2.96% (inactive). With `O=C(CSc1nnc(-c2ccccc2)c(-c2ccccc2)n1)Nc1ccccc1`, the inhibition was 1.52% (inactive). Then `COc1ccc(NC(=O)N(C)C[C@@H]2Oc3c(NS(C)(=O)=O)cccc3C(=O)N([C@H](C)CO)C[C@H]2C)cc1`, with 12.7% (inactive); and `Cc1ccc2c(c1)CCCN2S(=O)(=O)c1cc(OCC(N)=O)c(C)cc1Cl`, with 93.4% (active); and `C[C@@H]1CN([C@@H](C)CO)C(=O)Cc2cc(NC(=O)Nc3ccc(F)cc3)ccc2O[C@@H]1CN(C)S(=O)(=O)c1ccccc1`, with 20.8% (inactive). Take `COc1ccc(NC(=O)Nc2cccc3c2O[C@H](CN(C)S(=O)(=O)c2cccs2)[C@H](C)CN([C@@H](C)CO)C3=O)cc1`: the inhibition is 34.9% (inactive). Then `COc1ccc(S(=O)(=O)N(C)C[C@H]2Oc3ccc(NC(=O)Nc4c(C)noc4C)cc3C(=O)N([C@H](C)CO)C[C@H]2C)cc1`, with 8.03% (inactive); and `CCOC(=O)c1c(CN2CCOCC2)nc2c3ccccc3ccn12`, with -2.66% (inactive). Then `C[C@@H]1CN([C@@H](C)CO)C(=O)Cc2cc(NC(=O)Nc3ccc4c(c3)OCO4)ccc2O[C@@H]1CN(C)S(=O)(=O)c1ccc(Cl)cc1`, with 30.8% (inactive). With `C[C@H](CO)N1C[C@H](C)[C@@H](CN(C)Cc2ccc(C(=O)Nc3ccccc3N)cc2)Oc2c(NC(=O)C3CC3)cccc2C1=O` the figure was 106% (active). For the molecule `C[C@H]1CN([C@@H](C)CO)C(=O)Cc2cc(NS(=O)(=O)c3ccccc3)ccc2O[C@H]1CN(C)Cc1ccc(C(=O)Nc2ccccc2N)cc1`, the inhibition was 141% (active). As for `C=CCn1c(SCc2nc3ccccc3[nH]2)nnc1-c1cccc(C)c1`, the inhibition is 1.23% (inactive).

Values taken from PubChem BioAssay AID2330 (Broad Institute, 2010).
